High-throughput results (PubChem)
Hits are enriched below; roughly 9% of the tested compounds scored in any of these assays.
HTT aggregate: mutant huntingtin aggregation inhibition. PC12 HttQ103-GFP aggregates, Acumen cytometry, 40 h. Potency, µM (highest dose often 46.1 µM), without a hit: top-dose activity change, negative = inhibition, hits mostly inhibitors. 220,000 tested, 1.1% active. AID 1688; note: % is set by controls: 0 for no effect and ±100 for the full control effect; nearly all actives have a fitted effect of over 60% in size
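PC12 cells stably carrying ecdysone-inducible HTT exon 1 Q103–GFP were induced with tebufenozide (100 nM final) and treated with library compounds in titration. GFP aggregates in lysates were counted by laser scanning cytometry.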
HTT cytoprotect: Huntington cell model cytoprotection by ATP luminescence. AID 1471. PC12 HTT-Q103 induced, cytoprotection, ATP luminescence, 40 h. Potency, µM (doses to about 56.4 µM), inactives show cytoprotection (ATP increase), hits mostly activators. 230,000 tested, 0.14% active; note: % of control where 0% means no effect; nearly all actives have a fitted effect of over 45% in size
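Huntington model: PC12 line, ecdysone-inducible HTTQ103 exon1–GFP, tebufenozide 100 nM. Test articles in a dose series. Endpoint luminescence from cellular ATP.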
Luc counter: Kinase-Glo luciferase inhibition (counter-screen); Q27757; Kinase-Glo luciferase, ATP luminescence, 8 min; Potency, µM (highest dose often 38.3 µM), without a hit: at the highest dose activity change, negative = inhibition, actives largely listed as inhibitors; 200,000 tested, 0.28% active; note: % is set by controls: 0 for no effect and ±100 for the full control effect; nearly all actives have a fitted effect of over 60% in size
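Recombinant Kinase-Glo luciferase, 10 uM ATP (linear range), luciferin; imidazole pH 7.2 / KCl / MgCl2 / Tween / BSA buffer; 8 min RT; luminescence.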
ALDH1A1 inh: inhibitors of human aldehyde dehydrogenase 1A1 | Purified ALDH1A1, NADH fluorescence, propionaldehyde substrate | Potency, µM (series often up to 75.3 µM), for the others: at the top dose activity, negative = inhibition, actives largely listed as inhibitors | P00352 | 220,000 tested, 7.3% active | AID 1030; active = well fitted inhibition curve with a large enough effect, not every such curve was filed as active; inconclusive = small, poorly fitted or top-dose-only effect, or another doubt; inactive = no such curve, though single readings can be large or run the other way;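 note: plate controls were no enzyme wells and a reference inhibitor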
Target sequence (P00352 whole entry, looked up): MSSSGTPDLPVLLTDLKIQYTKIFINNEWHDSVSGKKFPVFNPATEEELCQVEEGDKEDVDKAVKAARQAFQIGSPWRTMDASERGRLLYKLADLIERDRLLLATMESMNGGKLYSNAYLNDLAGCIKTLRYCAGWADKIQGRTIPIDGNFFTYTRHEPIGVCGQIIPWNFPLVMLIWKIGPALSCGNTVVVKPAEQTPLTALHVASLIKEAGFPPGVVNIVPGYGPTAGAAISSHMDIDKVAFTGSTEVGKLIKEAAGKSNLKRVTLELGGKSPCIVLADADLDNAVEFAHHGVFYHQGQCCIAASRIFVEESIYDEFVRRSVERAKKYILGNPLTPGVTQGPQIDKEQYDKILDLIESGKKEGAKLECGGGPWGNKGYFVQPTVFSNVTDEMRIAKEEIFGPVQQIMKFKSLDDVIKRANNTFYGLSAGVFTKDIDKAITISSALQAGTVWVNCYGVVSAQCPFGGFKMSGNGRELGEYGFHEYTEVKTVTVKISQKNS
Lamin A splicing: changes lamin A minigene splicing in HeLa cells; HeLa LMNA splicing GFP/RFP minigene ratio, 48 h; Potency, µM (highest dose often 46.1 µM), inactives show at the top dose ratio change, negative = inhibition, actives largely listed as inhibitors; AID 1487; 200,000 tested, 0.01% active; active = well fitted inhibition curve with a large enough effect in the signal ratio, with a control signal flat, not every such curve was filed as active; inconclusive = small, poorly fitted or top-dose-only effect, or effect the other way, or a change in a side signal; the % refers to the signal ratio; note: % is set by controls: 0 for no effect and ±100 for the full control effect
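S3 HeLa cells stably expressing lamin A-EGFP splicing minigene plus DsRed2, 600 cells/well, 48 h compound exposure at 37C. Laser-scanning cytometry; analysed as GFP (500-530 nm)/RFP (575-640 nm) total intensity ratio; 0.5% DMSO vehicle.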
HPGD block: blocks human HPGD enzyme activity; P15428; Potency, µM, for inactives: top-dose activity change, negative = inhibition, most hits filed as inhibitors; AID 894; 150,000 tested, 4.3% active; purified HPGD, NADH fluorescence kinetic, PGE2 substrate; active = well fitted inhibition curve with a large enough effect, not every such curve was filed as active; inconclusive = small, poorly fitted or top-dose-only effect, or another doubt; inactive = no such curve, though single readings can be large or run the other way; note: % is set by controls: 0 for no effect and ±100 for the full control effect
Target sequence (P15428 whole entry, looked up): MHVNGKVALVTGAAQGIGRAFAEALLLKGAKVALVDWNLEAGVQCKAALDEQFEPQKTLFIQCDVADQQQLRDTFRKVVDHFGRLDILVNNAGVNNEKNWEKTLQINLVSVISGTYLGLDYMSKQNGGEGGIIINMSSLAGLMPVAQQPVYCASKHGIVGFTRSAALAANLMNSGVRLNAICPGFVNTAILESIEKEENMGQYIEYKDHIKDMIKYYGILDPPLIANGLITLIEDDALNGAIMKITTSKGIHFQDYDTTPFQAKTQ
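20 nM HPGD preincubated 15 min at room temperature with compound in 50 mM Tris-HCl pH 8, 0.01% Tween 20. Started with 1 mM NAD+ and 30 uM prostaglandin E2; NADH fluorescence (360/450 nm) read 5 times over 30-s intervals, last minus first.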
Starred values were filed as active, the others as inactive; ? = inconclusive; . = no result given; ! = not confirmed by another sample; [ ] = another dose, or the depositor's remark. Unless noted, calls come from the whole dose curve; as a rule, active = well fitted curve in the direction sought with a large enough effect; inconclusive = small, poorly fitted or top-dose-only effect, or another doubt; inactive = no such curve, though single readings can be large; an effect the other way counts as inactive or inconclusive. Potency is the fitted concentration of half-maximal effect.

SMILES	HTT aggregate	HTT cytoprotect	Luc counter	ALDH1A1 inh	Lamin A splicing	HPGD block
CSCC[C@H](NC(=O)c1ccc(Cl)c([N+](=O)[O-])c1)c1nc2ccccc2[nH]1	6%	-2%[1.9 µM]	-1%	-5%	-21%	1%
CCOc1cc(S(=O)(=O)NC2CCCCCC2)ccc1F	-33%	1%	7%	3.2µM*	?	25µM*
Cc1csc(NC(=O)c2cc3c(s2)CCCCC3)n1	?	-126%	?	?	?	25µM*
COCCCNc1nc2ccccc2nc1NS(=O)(=O)c1ccc(C)c(C)c1	-4%[9.22 µM]	3%[10 µM]	.	.	.	.
COc1ccc(C(=O)NCCn2cc(SCC(=O)NCc3ccco3)c3ccccc32)cc1	15%	-26%	1%	25µM*	?	-17%
CCn1c(=O)cc(SCC(=O)NCc2ccco2)c2ccccc21	18%	-85%	-3%	?	?	?
Cc1ccc(S(=O)(=O)NCC(=O)OCc2ccccc2Br)cc1	14%[9.22 µM]	-5%[10 µM]	-2%	?	33%[46 µM]	.
COC(=O)C1=C(CN2CCN(C)CC2)NC(=O)NC1c1cc(C)ccc1C (configuration not stated)	-13%	-7%[10 µM]	-1%	2%	4%	0%
COc1ccc(NCC(=O)n2c(C)c(C)c3ccccc32)cc1OC	-2%[9.22 µM]	6%[10 µM]	.	7.1µM*	.	.
COC(=O)c1cn(C(=O)c2ccc(Br)o2)c2ccccc12	16%	27%[10 µM]	2%	32µM*	-13%	-5%
CC1=CCC2C(=O)N(c3cc(C)on3)C(=O)C2C1 (configuration not stated)	12%	15%[10 µM]	2%	-3%	7%	-11%
O=C(Nc1ccon1)c1cc2c(s1)CCCC2	-12%	-9%[10 µM]	-28%	-11%	-20%	28µM*
COc1ccc(S(=O)(=O)N2CCC(C(=O)N3CCc4ccccc4C3)CC2)cc1	-19%	-11%	2%	?	?	35µM*
COc1ccc(/C=C2\SC(=S)N(CC3CCCO3)C2=O)cc1 (configuration not stated)	1%[9.22 µM]	17%[10 µM]	.	.	.	.
CCOc1ccc(C2/C(=C(/O)c3ccc(F)cc3)C(=O)C(=O)N2CCCN(C)C)cc1 (configuration not stated)	-4%	15%[10 µM]	0%	-4%	9%	-10%
CC1(C)CC2CC(C)(CN2c2ncnc3ccccc23)C1 (configuration not stated)	?	-3%[1.9 µM]	-2%	?	?	-14%
COc1ccc(S(=O)(=O)Cc2ccc(C(=O)N3CCN(C(=O)c4ccco4)CC3)o2)cc1	-1%	-16%	3%	6µM*	1%	-16%
C[n+]1c(/C=C/c2ccc3c(c2)OCO3)ccc2ccccc21	-6%	-30%	-26%	?	.	.
Cc1ccc(Cc2c(C)[nH]c(=S)[nH]c2=O)cc1	8%[9.22 µM]	28%[10 µM]	.	.	.	.
S=c1[nH]nc(-c2ccccn2)n1/N=C/c1ccc(Cl)cc1	-19%[9.22 µM]	-4%[10 µM]	.	0%	.	.
S=c1[nH]nc(-c2cccc(Br)c2)o1	-26%	21%[1.9 µM]	0%	6.3µM*	13%	-22%
O=C(COc1ccc(Cl)cc1)NCCSCc1ccccc1Cl	-4%	14%[10 µM]	-1%	-6%	-3%	-7%
Cc1cccn2c(=O)c(/C=C(\C#N)C(=O)NCc3ccco3)c(N3CCC(C(N)=O)CC3)nc12	3%	44%[10 µM]	3%	?	-10%	-30%
Cc1cc(C)n2nc(CC#N)c(C#N)c2n1	?	11%[10 µM]	-1%	?	-1%[9.22 µM]	.
O=C(CSc1ccc(-c2ccco2)nn1)NC1CCCCC1	-6%	-49%	-1%	4µM*	.	.
SMILES	HTT aggregate	HTT cytoprotect	Luc counter	ALDH1A1 inh	Lamin A splicing	HPGD block
COc1ccc(CCNC(=O)COc2ccc(S(=O)(=O)N3CCOCC3)cc2)cc1	-8%	12%[10 µM]	0%	-1%	-10%	-8%
O=C(O)C1CCCCC1C(=O)Nc1ccccc1F (configuration not stated)	16%	-1%	2%	20µM*	14%	-5%
COc1cccc(C2/C(=C(\O)c3c(C)nc4c(C)cccn34)C(=O)C(=O)N2CCCN(C)C)c1 (configuration not stated)	8%	1%	-4%	-4%	5%	-10%
Cc1ccc(/C([O-])=C(/C(=S)NCCN2CCOCC2)[n+]2ccccc2)cc1[N+](=O)[O-]	11%	2%[10 µM]	1%	22µM*	9%[46 µM]	.
O=C(CSc1nnc(SCc2ccc(Cl)cc2)s1)N/N=C/c1c[nH]c2ccccc12	-7%	4%[10 µM]	-6%	-1%	0%	-18%
COc1cc(NC(=S)N2CCN(c3ccccn3)CC2)cc(OC)c1OC	5%	-8%	4%	?	.	.
Cc1ccc(CN(C)C(=O)c2ccccc2Oc2ccccc2)o1	11%	-25%[10 µM]	0%	10µM*	12%	22µM*
O=C(CNC(=O)c1cccs1)NCC(=O)OCc1c(F)cccc1Cl	2%	-16%[10 µM]	-1%	4%	.	.
O=S(=O)(Nc1ccc(N2CCCCC2)cc1)c1cccs1	-10%	-3%	-7%	-2%	?	25µM*
Cc1ccc2c(c1)sc(C)[n+]2CCCS(=O)(=O)[O-]	4%	-13%	-7%	?	.	.
Cc1nn(-c2ccccc2)c2c1C1(C(=O)N(C)c3ccccc31)N(c1ccccc1)C(=O)N2 (configuration not stated)	5%	12%[10 µM]	-2%	-4%	1%	-1%
CCOc1ccc(CNC(=O)c2ccc(NC(=O)c3nsc4ccccc34)cc2)cc1	.	.	.	.	14%[46 µM]	.
N#C/C(=C\c1ccccc1[N+](=O)[O-])c1nc(C2CC2)cs1	2%	-1%[10 µM]	-1%	10µM*	-11%	-27%
COC(=O)c1ccc(NC(=O)C2CCCN2S(=O)(=O)c2ccc(F)cc2)cc1 (configuration not stated)	17%	-4%[10 µM]	-2%	4%	-1%	-5%
COc1ccc(Br)cc1CC1C(=O)Nc2ccccc21 (configuration not stated)	.	.	.	.	18%[46 µM]	.
N#C/C(=C(/O)COc1ccccc1)c1nc2ccccc2s1	?	.	1%	9%	.	.
CCn1c(SCC(=O)Nc2cccc(C)c2)nc2c(c1=O)SC(C)C2 (configuration not stated)	3%	-10%	6%	20µM*	-15%	-22%
Cc1sc2ncnc(N3CCCCC3)c2c1C	-32%	10%	-3%	-1%	?	0%
Cc1cc(NC(=O)CSc2nnc(-c3ccc(Br)o3)n2Cc2ccccc2)no1	13%	5%	-2%	?	?	-5%
N#Cc1ccc(C(=O)OCC(=O)Nc2ccc(N3CCOCC3)cc2)cc1	-2%	-27%	0%	?	-17%[46 µM]	.
Cc1ccc(-c2nc(NC(=O)CSc3cc(C)c4ccccc4n3)ns2)cc1	20%	.	-7%	7%	-4%	13µM*
O=C(NNC(=O)c1cc2cc(Br)ccc2oc1=O)c1ccc(O)cc1O	35µM*	?	-3%	1%	.	.
CCOC(=O)C1CCCN(C/C(O)=C(\C#N)c2nc(-c3ccccc3)cs2)C1 (configuration not stated)	-11%	14%[10 µM]	-5%	32µM*	-16%	-24%
Cc1ccc(S(=O)(=O)N[C@H]2COC(=O)C/C=C\[C@@H](C)[C@H](NS(=O)(=O)c3ccc(C)cc3)COC(=O)[C@H](C)NC(=O)C/C=C\[C@H]2C)cc1	.	-40%[10 µM]	.	3%[13.5 µM]	.	.
